Results from PubChem BioAssay.
The source made the active and inactive calls.

Legend:
Albumin (Bos taurus) = Albumin (Bos taurus) (UniProt P02769); assay: compounds binding labelled BSA control protein – biochemical, small-molecule microarray, Alexa647 label, 635/667 nm fluorescence, artefact control for SMM control protein annotation, profiling panel (AID 1118); conditions: BSA-A647 binding, fluorescence 635 nm, higher = more signal;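 note: score merges 667 nm emission intensity and signal-to-noise per printed compound spot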
[1] = probe aXIP binding to arrayed compounds – biochemical, NeuroSMM set, 635/667 nm fluorescence, primary screen (AID 1119); conditions: small-molecule microarray, higher = more signal, called active from +8 up or from −8 down;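 note: probe is the protein aXip251-270 applied at 1 µg/mL to compound-printed slides; binding of probe to printed compounds measured as 667 nm fluorescence plus signal to noise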
[2] = probe aNOTCH3 binding on compound microarray – biochemical, small-molecule microarray, 635/667 nm fluorescence, primary screen (AID 1120); conditions: higher = more signal;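 note: probe is a biotin-tagged antibody raised against NOTCH3 rather than NOTCH3 protein; score merges spot fluorescence near 667 nm with spot signal to noise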
[3] = probe aNOTCH2 binding on compound microarray – biochemical, small-molecule microarray, 635/667 nm fluorescence, primary screen (AID 1121); conditions: higher = more signal;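 note: score merges feature fluorescence read at 667 nm with its signal to noise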
[4] = biological target: Carbonic anhydrase 2 (Homo sapiens) (UniProt P00918); assay: compounds binding carbonic anhydrase 2 – biochemical, small-molecule microarray, Alexa647-labelled CAII, profiling panel (AID 1122); conditions: CAII-A647 binding fluorescence, higher = more signal
[5] = COS7 lysate on small-molecule microarray, probe aHis, 635 nm (AID 1123); conditions: COS7 cell lysate, fluorescence, higher = more signal;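 note: z-score combines 667nm fluorescence intensity with signal-to-noise per printed compound spot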
[6] = probe aLAP1 signal on lysate-treated microarray – cell lysate, small-molecule microarray, COS7 lysate, primary screen (AID 1124); conditions: probe aLAP1, fluorescence, higher = more signal;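 note: lysate comes from COS7 cells expressing LAP1 and is applied at 0.3 µg/mL; score merges spot fluorescence near 667 nm with signal-to-noise over triplicate slides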
Sam68 (KHDRBS1) = assay: compounds binding KHDRBS1 protein – biochemical, small-molecule microarray, 635 nm fluorescence, primary screen (AID 1125); conditions: higher = more signal;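 note: score merges 667 nm channel intensity with signal to noise over triplicate slides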
[7] = test system: Chordin-like protein 2 (CHRDL2); assay: compounds binding chordin-like 2 – biochemical, small-molecule microarray, 635 nm fluorescence, primary screen (AID 1126); conditions: fluorescence 635 nm, higher = more signal;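 note: printed compound slides probed with Chrdl2 protein at 4 µg/mL for 1 h at 4 C; score merges 667 nm emission intensity with signal to noise over three replicate slides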
[8] = biological target: Concanavalin-A (Canavalia ensiformis) (UniProt P02866); assay: compounds binding concanavalin A lectin – biochemical, small-molecule microarray, Alexa647 label, 635 nm, artefact control for SMM control protein annotation, primary screen (AID 1127); conditions: ConA-A647 binding fluorescence, higher = more signal;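 note: z combines 667 nm emission intensity with signal-to-noise across three replicate slides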
[9] = compounds binding Alexa647 anti-His antibody – biochemical, small-molecule microarray, 635 nm fluorescence, artefact control for SMM control protein annotation, primary screen (AID 1128); conditions: higher = more signal;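 note: score merges feature fluorescence with signal-to-noise for each printed compound spot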
[10] = test system: Human papillomavirus type 1a E7 protein (residues 1-88); assay: HPV1a E7 small-molecule binders, primary screen, biochemical, small-molecule microarray, residues 1-88, 635 nm (AID 1129); conditions: small-molecule microarray binding, fluorescence 635 nm; higher = more signal
[11] = biological target: Focal adhesion kinase 1 (Homo sapiens) (UniProt Q05397); assay: PTK2 protein binding on printed compound slides – biochemical, small-molecule microarray, 635/667 nm fluorescence, BSA, DTT, primary screen (AID 1130); conditions: 635 nm fluorescence, higher = more signal;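 note: composite of spot emission at 667 nm and signal to noise over triplicate slides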
[12] = test system: Fibrinogen (Alexa647-labelled); assay: Alexa647-fibrinogen binding to printed small molecules – biochemical, small-molecule microarray, 635/667 nm fluorescence, artefact control for SMM control-protein annotation, profiling panel (AID 1131); conditions: fibrinogen-A647 binding fluorescence, higher = more signal;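 note: z-score merges 667 nm fluorescence with per-spot signal-to-noise over triplicate slides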
[13] = biological target: Follistatin (Homo sapiens) (UniProt P19883); assay: FST protein binding to printed compounds – biochemical, small-molecule microarray, 635/667 nm fluorescence, primary screen (AID 1132); conditions: 635 nm fluorescence, higher = more signal
[14] = biological target: Fibroblast growth factor 2 (Homo sapiens) (UniProt P09038); assay: basic fibroblast growth factor binding to printed compounds – biochemical, small-molecule microarray, 635/667 nm fluorescence, primary screen (AID 1133); conditions: FGF2, fluorescence 635/667, higher = more signal
[15] = JC-1 mitochondrial potential readout, lung cancer cells – cell-based, A549, JC-1 fluorescence, basal, 24 h, 100 nL, profiling panel (AID 1138); conditions: higher = more signal;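 note: A549 lung adenocarcinoma cells under basal conditions with no added stimulus; test concentration not given here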
Lefty1 = Lefty1 protein binding to printed compounds – biochemical, small-molecule microarray, 635/667 nm fluorescence, primary screen (AID 1139); conditions: fluorescence 635/667, higher = more signal
[16] = test system: wheat germ agglutinin (Triticum aestivum), Alexa647-labelled; assay: Alexa647-WGA lectin binding to printed small molecules – biochemical, small-molecule microarray, 635/667 nm fluorescence, artefact control for SMM control-protein annotation, profiling panel (AID 1140); conditions: WGA-A647 binding, 635 nm fluorescence, higher = more signal;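 note: score merges 667 nm feature emission with signal to noise over triplicate slides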
[17] = biological target: Luciferin 4-monooxygenase (Photinus pyralis) (UniProt P08659); assay: inhibition of purified Photinus pyralis luciferase – biochemical, luminescence, purified enzyme, 2006 set, primary screen (AID 1141); conditions: purified firefly luciferase, SteadyGlo luminescence, 30 min; higher = more signal, called active from +8 up or from −8 down;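 note: cell-free assay with purified firefly luciferase at 100 ng per well in PBS; test concentration not given here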
Chain of Luciferin 4-monooxygenase (Photinus pyralis) (P08659 whole entry, looked up): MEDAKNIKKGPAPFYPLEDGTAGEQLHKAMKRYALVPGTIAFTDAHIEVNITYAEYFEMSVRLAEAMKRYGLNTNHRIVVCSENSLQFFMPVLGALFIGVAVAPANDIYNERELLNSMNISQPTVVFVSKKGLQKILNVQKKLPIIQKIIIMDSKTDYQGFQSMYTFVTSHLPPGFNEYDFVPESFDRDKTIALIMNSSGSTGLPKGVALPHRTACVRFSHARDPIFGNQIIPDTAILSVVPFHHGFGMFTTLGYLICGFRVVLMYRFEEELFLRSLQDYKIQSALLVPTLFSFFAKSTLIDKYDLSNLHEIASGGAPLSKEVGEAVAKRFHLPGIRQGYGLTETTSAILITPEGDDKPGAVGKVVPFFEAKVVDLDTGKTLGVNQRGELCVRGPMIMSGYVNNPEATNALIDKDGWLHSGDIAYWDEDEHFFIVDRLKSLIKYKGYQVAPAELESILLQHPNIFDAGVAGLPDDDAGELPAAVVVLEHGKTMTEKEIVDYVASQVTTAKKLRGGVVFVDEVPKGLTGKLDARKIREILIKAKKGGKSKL

Chain of Fibroblast growth factor 2 (Homo sapiens) (P09038 whole entry, looked up): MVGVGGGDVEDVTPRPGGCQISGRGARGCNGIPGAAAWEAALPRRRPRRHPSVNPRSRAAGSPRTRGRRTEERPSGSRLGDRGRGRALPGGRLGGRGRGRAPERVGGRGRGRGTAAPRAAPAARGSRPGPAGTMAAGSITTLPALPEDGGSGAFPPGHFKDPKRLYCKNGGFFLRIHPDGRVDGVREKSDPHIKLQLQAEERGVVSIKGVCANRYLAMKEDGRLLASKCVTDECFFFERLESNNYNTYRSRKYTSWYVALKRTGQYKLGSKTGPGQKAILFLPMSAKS
Chain of Concanavalin-A (Canavalia ensiformis) (P02866 whole entry, looked up): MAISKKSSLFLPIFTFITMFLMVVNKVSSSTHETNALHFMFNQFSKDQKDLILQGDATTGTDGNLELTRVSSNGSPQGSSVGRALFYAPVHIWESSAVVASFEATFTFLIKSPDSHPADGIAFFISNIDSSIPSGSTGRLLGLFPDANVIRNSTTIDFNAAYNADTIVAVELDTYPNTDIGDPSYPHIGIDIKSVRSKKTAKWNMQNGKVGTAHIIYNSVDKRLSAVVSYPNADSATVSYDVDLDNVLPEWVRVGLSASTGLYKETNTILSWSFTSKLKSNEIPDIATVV
Chain of Follistatin (Homo sapiens) (P19883 whole entry, looked up): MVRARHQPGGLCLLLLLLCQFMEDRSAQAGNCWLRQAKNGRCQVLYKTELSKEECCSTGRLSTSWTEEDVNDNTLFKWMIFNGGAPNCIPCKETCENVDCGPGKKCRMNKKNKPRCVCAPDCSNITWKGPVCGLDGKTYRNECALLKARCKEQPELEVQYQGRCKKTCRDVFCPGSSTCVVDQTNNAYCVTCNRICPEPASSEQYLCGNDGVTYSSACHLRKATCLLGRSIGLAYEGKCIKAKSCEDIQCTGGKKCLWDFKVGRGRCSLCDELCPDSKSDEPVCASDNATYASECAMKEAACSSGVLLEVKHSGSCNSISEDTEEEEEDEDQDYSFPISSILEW
Chain of Albumin (Bos taurus) (P02769 whole entry, looked up): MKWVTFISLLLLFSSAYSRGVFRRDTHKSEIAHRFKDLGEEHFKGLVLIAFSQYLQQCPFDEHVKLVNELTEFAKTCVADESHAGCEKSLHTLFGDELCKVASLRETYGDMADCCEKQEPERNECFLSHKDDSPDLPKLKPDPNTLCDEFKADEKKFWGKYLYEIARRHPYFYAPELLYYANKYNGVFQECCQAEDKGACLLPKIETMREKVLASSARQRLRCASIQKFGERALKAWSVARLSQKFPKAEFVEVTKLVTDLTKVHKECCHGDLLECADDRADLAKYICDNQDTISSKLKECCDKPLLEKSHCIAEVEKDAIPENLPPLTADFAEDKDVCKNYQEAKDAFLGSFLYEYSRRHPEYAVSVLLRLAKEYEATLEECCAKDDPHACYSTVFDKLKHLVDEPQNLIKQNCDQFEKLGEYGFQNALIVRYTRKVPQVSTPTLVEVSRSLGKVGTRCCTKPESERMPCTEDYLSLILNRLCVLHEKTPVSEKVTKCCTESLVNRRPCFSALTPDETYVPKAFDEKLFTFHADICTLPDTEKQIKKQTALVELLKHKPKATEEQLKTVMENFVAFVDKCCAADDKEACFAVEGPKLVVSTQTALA
Chain of Focal adhesion kinase 1 (Homo sapiens) (Q05397 whole entry, looked up): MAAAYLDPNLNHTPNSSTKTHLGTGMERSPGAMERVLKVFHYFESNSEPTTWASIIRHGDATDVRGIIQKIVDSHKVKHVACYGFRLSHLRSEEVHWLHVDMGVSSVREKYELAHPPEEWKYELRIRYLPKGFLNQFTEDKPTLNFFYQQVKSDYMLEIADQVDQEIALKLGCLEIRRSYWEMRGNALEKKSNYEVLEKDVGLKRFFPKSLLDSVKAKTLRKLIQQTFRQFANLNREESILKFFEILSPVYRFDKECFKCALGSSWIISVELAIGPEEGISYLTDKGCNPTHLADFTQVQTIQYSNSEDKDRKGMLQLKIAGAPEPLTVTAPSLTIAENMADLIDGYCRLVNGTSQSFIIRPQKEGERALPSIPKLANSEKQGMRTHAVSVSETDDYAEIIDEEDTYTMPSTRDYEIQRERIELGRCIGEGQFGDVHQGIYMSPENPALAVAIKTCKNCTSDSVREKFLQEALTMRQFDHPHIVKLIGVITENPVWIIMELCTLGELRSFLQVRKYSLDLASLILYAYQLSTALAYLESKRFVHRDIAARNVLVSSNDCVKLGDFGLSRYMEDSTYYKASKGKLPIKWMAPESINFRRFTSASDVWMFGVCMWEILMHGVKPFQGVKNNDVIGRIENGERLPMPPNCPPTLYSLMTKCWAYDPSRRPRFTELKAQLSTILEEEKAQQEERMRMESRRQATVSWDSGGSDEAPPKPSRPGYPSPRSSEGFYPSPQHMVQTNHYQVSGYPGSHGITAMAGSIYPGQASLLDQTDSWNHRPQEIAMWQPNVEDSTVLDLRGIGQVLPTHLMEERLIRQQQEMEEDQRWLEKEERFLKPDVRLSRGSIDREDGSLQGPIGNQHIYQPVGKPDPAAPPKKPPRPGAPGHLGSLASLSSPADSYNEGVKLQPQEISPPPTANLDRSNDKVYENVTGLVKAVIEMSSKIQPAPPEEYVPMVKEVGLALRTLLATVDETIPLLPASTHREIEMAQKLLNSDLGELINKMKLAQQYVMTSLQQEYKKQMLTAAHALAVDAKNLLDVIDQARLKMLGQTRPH

Structure (SMILES) | composite z-score (Albumin (Bos taurus)) | composite Z-score [1] | composite z-score [2] | composite z-score [3] | composite z-score [4] | composite z-score [5] | composite z-score [6] | composite z-score (Sam68 (KHDRBS1)) | composite z-score [7] | composite z-score [8] | composite z-score [9] | composite z-score [10] | composite z-score [11] | composite z-score [12] | composite z-score [13] | composite z-score [14] | z-score [15] | composite z-score (Lefty1) | composite z-score [16] | z-score [17]
COCCOC(=O)N1C(=O)[C@@]2(c3cc(C#CCCO)ccc31)[C@H](c1ccc(OCCO)cc1)N1[C@H](c3ccccc3)[C@H](c3ccccc3)OC(=O)[C@H]1[C@@H]2C(N)=O | 0.482 | 0.606 (inactive) | -0.0117 | -0.0567 | 0.588 | 1.93 | -0.591 | 1.29 | 0.437 | 1.17 | 1.3 | 1.2 | 0.711 | 0.837 | 1.04 | 0.752 | -0.212 | 0.496 | 0.694 | -1.77 (inactive)
O=C1OCCC/C=C\[C@H]2OC34C=CCN(c5ccc6ccccc6c5)C(=O)[C@H]3N(CCCCCO)C(=O)[C@@H]4C12 (stereo not given in full) | -0.152 | 0.328 (inactive) | -0.295 | -0.182 | 0.828 | -1.92 | -0.289 | -1.63 | -0.654 | -0.328 | -0.268 | -1.62 | -0.24 | -0.582 | -0.472 | -1.06 | -0.168 | -0.343 | -0.753 | 0.118 (inactive)
CCCCCN1CC=CC23O[C@@H]4C=CCOC(=O)[C@@H]4[C@H]2C(=O)N(C(C)CO)[C@@H]3C1=O (stereo not given in full) | 0.755 | -0.294 (inactive) | -0.403 | -0.12 | 0.863 | -0.284 | -0.0739 | -1.22 | -0.811 | -0.54 | -0.396 | -0.669 | 0.174 | -0.235 | -1.12 | -0.495 | -0.197 | -1.23 | -0.383 | 0.101 (inactive)
O=C1C2C=CC(C(O)C=Cc3ccc([N+](=O)[O-])cc3)N(n3cnnc3)C2C(=O)N1Cc1ccccc1 (stereo not given) | 0.235 | 0.263 (inactive) | 0.177 | 0.02 | 0.66 | 1.38 | 1.04 | 1.19 | 0.682 | 0.876 | 1.88 | 1.06 | 0.376 | 0.699 | 1.16 | -0.0745 | -0.772 | -0.0293 | 0.941 | 0.872 (inactive)
CN(C)C(=O)[C@]1(Cc2ccccc2)N=C(c2ccc(OCCCO)cc2)O[C@@H]1c1ccccc1N=[N+]=[N-] | 0.784 | 0.431 (inactive) | 0.23 | -0.0145 | 0.782 | 2.12 | 0.764 | 1.32 | -0.199 | 1.1 | 2.47 | 1.2 | 0.203 | 0.96 | 1.33 | 1.63 | 0.702 | 0.244 | 0.702 | -5.05 (inactive)
CO[C@H]1O[C@H](CO)[C@@H](OC(=O)Nc2ccccc2-c2ccccc2)[C@H](OC(=O)Nc2ccccc2-c2ccccc2)[C@@H]1OC(=O)Nc1ccccc1-c1ccccc1 | 0.926 | 0.523 (inactive) | 0.0904 | -0.0513 | 0.374 | 2.18 | 0.75 | 1.29 | 0.332 | 1.17 | 0.747 | 1.23 | 0.993 | 0.906 | 1.2 | 0.814 | -0.00054 | 0.55 | 0.827 | -0.858 (inactive)
C=C(CCCC)C(=O)CC[C@@H](OC(C)=O)c1ccc(CO)o1 | -0.855 | -0.666 (inactive) | -0.0581 | -0.108 | 0.645 | 0.423 | -0.0353 | 0.628 | 0.869 | 0.0313 | 0.184 | -0.261 | -0.437 | 0.513 | 1.36 | 1.8 | -0.683 | 1.64 | 0.201 | -1.3 (inactive)
COc1ccc([C@H]2C[C@H]3C(Br)=C[C@@]2(CO)C(=O)[C@]32CO2)cc1 | -0.613 | -0.0805 (inactive) | -0.103 | -0.0684 | 0.0574 | -0.128 | 0.289 | -0.318 | 0.282 | 0.178 | -0.436 | -0.99 | 0.125 | 0.281 | -0.0737 | -0.441 | -0.592 | -0.271 | 0.138 | 0.601 (inactive)
CN1C(=O)C2C=CC(C(O)C=Cc3ccc([N+](=O)[O-])cc3)N(Nc3ccccc3)C2C1=O (stereo not given) | 0.988 | 0.268 (inactive) | 0.255 | -0.0894 | 0.624 | 1.21 | 0.19 | 1.3 | 0.674 | 0.988 | 1.26 | 1.24 | 0.198 | 1.01 | 1.1 | 0.028 | 0.509 | 0.637 | 0.289 | -1.02 (inactive)
CCCCC(=C=CC[C@@H](O)c1cccc(OCCO)c1)C[C@@H](O)c1ccccn1 | 0.416 | 0.216 (inactive) | -0.0881 | -0.172 | 0.7 | 0.617 | 0.651 | 1.29 | 0.263 | 0.664 | 2.56 | 0.873 | -0.204 | 0.837 | 1.31 | 0.605 | 0.0206 | 1.2 | 0.26 | 0.0494 (inactive)
COc1ccc(C(=O)Nc2ccc(CN3C(=O)[C@]4(O[C@H](CC(=O)N5CCC[C@H]5CO)[C@@H]([Si](C)(C)c5ccc(OC)cc5)[C@@H]4C)c4ccccc43)cc2)cc1 | -0.398 | 0.0524 (inactive) | 0.218 | -0.0681 | 0.298 | 1.72 | 0.394 | 1.29 | 0.666 | 0.884 | 1.91 | 1.15 | 0.297 | 0.81 | 1.06 | 1.44 | 0.195 | 0.942 | 0.601 | -1.08 (inactive)
